# Results published in PubChem BioAssay AID434994 (NMMLSC, 2010).
# Some of the results follow. Active and inactive are the calls of the source.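 Rule for the calls: active = superoxide signal below 65% of the plate average of sample wells; inactive = the rest.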
# Assay: superoxide lowering in aged yeast cells, confirmation, cherry picked compounds (AID 434994);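 note: cells aged with compound for 7 days at 30 degrees C before staining; 100% equals mean DHE fluorescence of all compound wells on the plate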
# Conditions: S. cerevisiae aging, superoxide DHE fluorescence; at 10 µM; stronger effect = lower value
row,SMILES,superoxide response (% of plate)
1,O=C(Nc1cccc(Cl)c1Cl)c1ccccc1NC(=O)C1CC=CCC1C(=O)O (stereo unspecified),101% (inactive)
2,COc1cc(-c2nnn(CC(=O)NCc3ccccc3)n2)cc(OC)c1OC,100% (inactive)
3,Cc1ccc(-c2nn(C(C)(C)C)c3ncnc(N)c23)cc1,42.9% (active)
4,O=C(O)c1ccc(F)c(S(=O)(=O)Nc2ccccc2)c1,101% (inactive)
5,CSc1ncc(Cl)c(C(=O)Nc2cc(C)ccc2C)n1,95.3% (inactive)
6,CSc1sc(C(=O)NNC(=O)c2ccc(Cl)cc2)c2c1C=CCC2,104% (inactive)
